# Source: the supplement of paper PMC11732987, “Enantioselective OTUD7B fragment discovery through chemoproteomics screening and high-throughput optimisation” (Communications Chemistry, 2025)
# A number with no mark means an inactive call.
# Legend:
# Experiment in all cases: log2 ratio of Biotin-Ahx-Ub-VS probe labelling (fragment/DMSO); higher = less target engagement (more negative = stronger competition), active = hit call of the paper (q ≤ 0.05, log2 ratio ≤ -1)
# Details in all cases: compound concentration: 200 uM; treatment time: 3 h
# OTUD6B = target: T1, OTUD6B (UniProt Q8N6M0)
# T1 sequence (whole entry): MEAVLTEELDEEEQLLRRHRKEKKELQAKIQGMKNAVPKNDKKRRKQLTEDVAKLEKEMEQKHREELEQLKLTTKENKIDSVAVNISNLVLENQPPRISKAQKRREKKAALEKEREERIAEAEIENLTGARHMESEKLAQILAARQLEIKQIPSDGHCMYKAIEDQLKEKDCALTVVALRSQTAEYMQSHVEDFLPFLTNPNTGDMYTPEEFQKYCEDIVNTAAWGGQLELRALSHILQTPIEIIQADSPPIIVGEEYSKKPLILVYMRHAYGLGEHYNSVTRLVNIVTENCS
# Outline: (§1)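 Labelled DUBs from HEK293T lysate were NeutrAvidin-enriched, digested with LysC and trypsin, and run by diaPASEF LC-MS/MS. Before that, each 495 µg sample in Tris/CHAPS/IGEPAL buffer with protease inhibitors was treated in triplicate with fragment at 200 µM or vehicle for 3 h, then with Biotin-Ahx-Ub-VS at 0.5 µM final for 1 h. Values are average log2 ratios of fragment over vehicle by unpaired t-test, based on global-median-normalised Spectronaut label-free quantities from proteins with ≥2 unique peptides.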
# OTUD7B = target: T2, OTUD7B (UniProt Q6GQQ9)
# T2 sequence (whole entry): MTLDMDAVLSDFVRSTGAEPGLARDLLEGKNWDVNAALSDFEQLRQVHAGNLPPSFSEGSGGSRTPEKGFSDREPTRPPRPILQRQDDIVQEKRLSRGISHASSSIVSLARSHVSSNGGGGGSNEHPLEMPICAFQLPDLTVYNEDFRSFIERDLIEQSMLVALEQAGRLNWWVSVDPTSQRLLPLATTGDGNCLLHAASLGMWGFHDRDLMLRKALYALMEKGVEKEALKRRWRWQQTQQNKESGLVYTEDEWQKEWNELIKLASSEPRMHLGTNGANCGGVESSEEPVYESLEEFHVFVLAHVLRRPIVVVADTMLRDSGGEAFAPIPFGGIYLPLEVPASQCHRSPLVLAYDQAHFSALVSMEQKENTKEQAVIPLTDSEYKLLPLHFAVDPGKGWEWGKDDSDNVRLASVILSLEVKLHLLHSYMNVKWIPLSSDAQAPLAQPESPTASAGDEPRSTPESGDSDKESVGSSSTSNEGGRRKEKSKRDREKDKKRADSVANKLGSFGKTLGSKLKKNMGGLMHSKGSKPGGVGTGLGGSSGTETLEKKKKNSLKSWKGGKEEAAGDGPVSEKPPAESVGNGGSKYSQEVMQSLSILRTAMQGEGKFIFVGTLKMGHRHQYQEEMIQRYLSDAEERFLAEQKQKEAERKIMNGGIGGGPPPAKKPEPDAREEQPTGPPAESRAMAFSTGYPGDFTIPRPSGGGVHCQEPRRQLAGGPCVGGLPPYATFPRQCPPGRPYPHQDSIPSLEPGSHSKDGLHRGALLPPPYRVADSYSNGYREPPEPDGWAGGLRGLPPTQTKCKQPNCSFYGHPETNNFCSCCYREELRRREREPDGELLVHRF
# Outline: as §1
# PRPF8 = PRPF8 (UniProt Q6P2Q9)
# Outline: as §1
# PSMD7 = target: T3, PSMD7 (UniProt P51665)
# T3 sequence (whole entry): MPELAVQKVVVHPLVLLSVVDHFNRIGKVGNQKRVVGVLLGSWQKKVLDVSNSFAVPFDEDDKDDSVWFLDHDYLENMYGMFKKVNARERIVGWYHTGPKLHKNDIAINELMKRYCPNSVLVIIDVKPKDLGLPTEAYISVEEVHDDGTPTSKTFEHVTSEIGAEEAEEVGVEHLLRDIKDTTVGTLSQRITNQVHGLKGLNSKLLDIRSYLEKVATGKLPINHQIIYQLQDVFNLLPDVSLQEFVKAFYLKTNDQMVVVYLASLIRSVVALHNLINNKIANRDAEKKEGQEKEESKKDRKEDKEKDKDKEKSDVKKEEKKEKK
# Outline: as §1
# UCHL1 = UCHL1 (UniProt P09936)
# Outline: as §1
# UCHL3 = target: T4, UCHL3 (UniProt P15374)
# T4 sequence (whole entry): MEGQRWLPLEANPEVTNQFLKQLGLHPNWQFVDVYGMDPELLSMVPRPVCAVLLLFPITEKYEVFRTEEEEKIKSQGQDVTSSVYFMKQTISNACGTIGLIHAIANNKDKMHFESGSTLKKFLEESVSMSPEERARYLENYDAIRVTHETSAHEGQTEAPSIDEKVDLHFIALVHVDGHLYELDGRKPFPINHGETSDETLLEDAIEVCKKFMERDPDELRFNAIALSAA
# Outline: as §1
# UCHL5 = target: T5, UCHL5 (UniProt Q9Y5K5)
# T5 sequence (whole entry): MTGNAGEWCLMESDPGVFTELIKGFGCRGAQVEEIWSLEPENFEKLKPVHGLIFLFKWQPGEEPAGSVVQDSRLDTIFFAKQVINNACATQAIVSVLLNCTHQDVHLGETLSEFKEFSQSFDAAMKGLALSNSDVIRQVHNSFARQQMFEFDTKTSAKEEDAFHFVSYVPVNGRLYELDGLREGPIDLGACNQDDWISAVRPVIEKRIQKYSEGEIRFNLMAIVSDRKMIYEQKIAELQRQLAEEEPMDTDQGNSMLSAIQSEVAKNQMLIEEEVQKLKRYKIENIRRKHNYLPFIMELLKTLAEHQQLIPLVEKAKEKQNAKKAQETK
# Outline: as §1
# USP10 = USP10 (UniProt Q14694)
# Outline: as §1
# USP15 = target: T6, USP15 (UniProt Q9Y4E8)
# T6 sequence (whole entry): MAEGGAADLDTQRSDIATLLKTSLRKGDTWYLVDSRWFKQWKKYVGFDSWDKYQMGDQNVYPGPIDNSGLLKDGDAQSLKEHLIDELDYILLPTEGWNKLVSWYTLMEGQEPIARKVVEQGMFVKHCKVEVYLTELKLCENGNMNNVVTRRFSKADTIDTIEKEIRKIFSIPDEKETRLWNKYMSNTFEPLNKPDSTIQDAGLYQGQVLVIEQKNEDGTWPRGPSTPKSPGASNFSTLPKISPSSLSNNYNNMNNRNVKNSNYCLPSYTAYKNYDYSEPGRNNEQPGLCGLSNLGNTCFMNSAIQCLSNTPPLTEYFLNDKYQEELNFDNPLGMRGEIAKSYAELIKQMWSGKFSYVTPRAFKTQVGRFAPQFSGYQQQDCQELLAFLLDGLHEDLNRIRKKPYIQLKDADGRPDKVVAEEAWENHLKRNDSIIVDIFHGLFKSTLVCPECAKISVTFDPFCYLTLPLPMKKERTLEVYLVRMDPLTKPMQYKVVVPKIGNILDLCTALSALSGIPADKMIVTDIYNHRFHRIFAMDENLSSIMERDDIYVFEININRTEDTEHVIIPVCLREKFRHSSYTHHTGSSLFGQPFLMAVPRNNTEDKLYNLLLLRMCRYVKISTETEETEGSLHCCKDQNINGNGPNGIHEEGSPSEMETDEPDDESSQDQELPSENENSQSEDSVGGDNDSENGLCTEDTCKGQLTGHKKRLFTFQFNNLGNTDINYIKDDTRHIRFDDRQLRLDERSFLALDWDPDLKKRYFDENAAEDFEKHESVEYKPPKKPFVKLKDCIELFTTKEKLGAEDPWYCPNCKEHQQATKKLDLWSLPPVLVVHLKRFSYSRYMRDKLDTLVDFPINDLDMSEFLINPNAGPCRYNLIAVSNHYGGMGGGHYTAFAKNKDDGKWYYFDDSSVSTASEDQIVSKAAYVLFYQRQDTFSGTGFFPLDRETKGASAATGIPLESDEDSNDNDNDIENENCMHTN
# Outline: as §1
# UCHL1, sequence (P09936 whole entry, looked up): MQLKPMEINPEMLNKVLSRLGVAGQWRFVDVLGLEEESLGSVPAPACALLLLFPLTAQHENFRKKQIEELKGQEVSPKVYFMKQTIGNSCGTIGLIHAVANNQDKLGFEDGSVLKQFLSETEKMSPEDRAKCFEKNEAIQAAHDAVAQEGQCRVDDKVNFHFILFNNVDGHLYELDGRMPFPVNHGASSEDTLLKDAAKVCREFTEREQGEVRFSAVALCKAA
# USP10, sequence (Q14694 whole entry): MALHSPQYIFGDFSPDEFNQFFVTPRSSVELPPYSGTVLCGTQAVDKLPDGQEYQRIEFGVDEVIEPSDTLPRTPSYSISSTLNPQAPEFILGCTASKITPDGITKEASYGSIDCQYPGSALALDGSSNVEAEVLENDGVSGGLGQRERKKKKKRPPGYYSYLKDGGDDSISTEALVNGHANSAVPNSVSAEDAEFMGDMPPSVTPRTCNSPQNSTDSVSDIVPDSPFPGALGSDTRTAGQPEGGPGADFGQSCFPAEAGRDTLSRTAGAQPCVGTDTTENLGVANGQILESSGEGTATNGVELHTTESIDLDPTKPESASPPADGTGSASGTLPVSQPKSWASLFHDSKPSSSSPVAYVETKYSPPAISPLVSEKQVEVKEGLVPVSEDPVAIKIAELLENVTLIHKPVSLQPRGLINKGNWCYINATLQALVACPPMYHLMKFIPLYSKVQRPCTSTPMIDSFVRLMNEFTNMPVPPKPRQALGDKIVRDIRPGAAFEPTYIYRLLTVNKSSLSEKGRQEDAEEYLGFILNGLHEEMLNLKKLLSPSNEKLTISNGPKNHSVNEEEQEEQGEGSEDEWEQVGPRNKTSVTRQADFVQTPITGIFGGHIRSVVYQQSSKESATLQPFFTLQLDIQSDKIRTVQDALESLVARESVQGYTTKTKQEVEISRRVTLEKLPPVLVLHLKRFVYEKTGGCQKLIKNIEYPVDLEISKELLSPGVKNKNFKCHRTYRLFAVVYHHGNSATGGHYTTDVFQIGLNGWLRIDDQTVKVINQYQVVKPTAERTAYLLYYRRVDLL
smiles,measurement,setting,value
C[C@@H](NC(=O)CCl)c1cccc(C#N)c1,log2 ratio of Biotin-Ahx-Ub-VS probe labelling,OTUD6B,-0.0614
same,log2 ratio of Biotin-Ahx-Ub-VS probe labelling,OTUD7B,-1.42 (active)
same,log2 ratio of Biotin-Ahx-Ub-VS probe labelling,PRPF8,0.0368
same,log2 ratio of Biotin-Ahx-Ub-VS probe labelling,PSMD7,-0.233
same,log2 ratio of Biotin-Ahx-Ub-VS probe labelling,UCHL1,-1.24 (active)
same,log2 ratio of Biotin-Ahx-Ub-VS probe labelling,UCHL3,0.359
same,log2 ratio of Biotin-Ahx-Ub-VS probe labelling,UCHL5,-0.189
same,log2 ratio of Biotin-Ahx-Ub-VS probe labelling,USP10,-0.103
same,log2 ratio of Biotin-Ahx-Ub-VS probe labelling,USP15,-0.222
